# An excerpt weighted towards active compounds, which were near 19% of everything screened.
# HT1080-NT tox: qHTS for induction of synthetic lethality in tumor cells producing 2HG: qHTS for the HT-1080-NT fibrosarcoma cell line; 1.6% of 360,000 active; Potency, µM (highest dose often 46.1 µM), for the others: top-dose activity, negative = less viability, usual class: cytotoxic; AID 686970, 2013; HT-1080-NT fibrosarcoma viability, CellTiter-Glo ATP luminescence, 48 h;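 note: NT is the 2HG producing partner of a matched IDH1 knockdown line; potency is the fitted concentration of half-maximal effect; 0% = DMSO-treated cells and -100% = media-only wells without cells; nearly all actives have a fitted effect of over 55% in size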
#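 Read-out is CellTiter-Glo luminescence after 10 minutes at room temperature, following 48 hours' compound treatment of HT-1080-NT cells (750 cells/well, RPMI, 5% FBS, 37 degrees C).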
# TDP1 cell CPT: qHTS for Inhibitors of human tyrosyl-DNA phosphodiesterase 1 (TDP1): qHTS in cells in presence of CPT. 12% of 420,000 active. chicken DT40 Tdp1-/-;hTDP1 cells + 20 nM CPT, ATP luminescence, 48 h. Potency, µM (titrated, usually from 46.2 µM), for the others: top-dose activity change, negative = growth inhibition, hits mostly inhibitors; note: potency is the fitted concentration of half-maximal effect; nearly all actives have a fitted effect of over 55% in size
#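 Chicken DT40 Tdp1-/- cells stably complemented with human TDP1 were seeded at 400 cells/well in medium containing 20 nM camptothecin, exposed to pin-transferred compounds, and grown at 37 °C for at least 48 hr. Viability was read as ATP luminescence.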
# IL1B secr inh: qHTS for Inhibitors of Inflammasome Signaling: IL-1-beta AlphaLISA Primary Screen. THP-1 LPS/ATP IL-1B secretion, AlphaLISA, 16 h; hits give low values. activity change, % at 57.5 µM. 4.7% of 360,000 active; in the data active = activity change below about -50%; inconclusive = mostly about -30% to -49%
#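 Secreted IL-1B measured by AlphaLISA bead assay after 16 h compound exposure of THP-1 cells; compounds (final up to 57.5 uM) added 1 h before LPS (250 ng/mL) and ATP (1.25 mM) stimulation; lower signal means less secretion.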
# DT40 TDP1 no CPT: qHTS for Inhibitors of human tyrosyl-DNA phosphodiesterase 1 (TDP1): qHTS in cells in absence of CPT | DT40 Tdp1-/- hTDP1 cells, no CPT, ATP luminescence, 48 h | Potency, µM (titrated, usually from 46.2 µM), inactives show at the highest dose activity change, negative = growth inhibition, usual class: inhibitors | 15% of 420,000 active; note: potency is the fitted concentration of half-maximal effect; nearly all actives have a fitted effect of over 55% in size
#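 Compound effects on proliferation are scored in DT40 Tdp1-/-;hTDP1 cells in the absence of CPT. ATP levels (CellTiter-Glo luminescence) are recorded after a ≥48 hr, 37 °C incubation.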
# HT1080 IDH1KD tx: qHTS for induction of synthetic lethality in tumor cells producing 2HG: qHTS for the HT-1080-IDH1KD cell line; HT-1080 IDH1 knockdown viability, ATP luminescence, 48 h; Potency, µM (series often up to 46.1 µM), for inactives: at the top dose activity, negative = toxicity, actives largely listed as cytotoxic; 2% of 360,000 active;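 note: potency is the fitted concentration of half-maximal effect; 0% = DMSO wells and -100% = cell-free medium wells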
#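 % activity derives from luminescence (CellTiter-Glo), normalised to DMSO and no-cell wells. HT-1080-IDH1KD cells, 750/well, had 48 h compound exposure at 37 °C.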
# Numbers without * were called inactive; ? = inconclusive; / = no result given; [ ] = another dose, or the depositor's remark. Unless noted, calls come from the whole dose curve; as a rule, active = well fitted curve in the direction sought with a large enough effect; inconclusive = small, poorly fitted or top-dose-only effect, or another doubt; inactive = no such curve, though single readings can be large; an effect the other way counts as inactive or inconclusive. Unless noted, % is set by controls: 0 for no effect and ±100 for the full control effect.
SMILES,HT1080-NT tox,TDP1 cell CPT,IL1B secr inh,DT40 TDP1 no CPT,HT1080 IDH1KD tx
Cc1ccc(-c2nc(=Nc3ccccc3)sn2-c2ccccc2)cc1,/,3.55µM*,/,3.16µM*,/
O=C(NN=Cc1ccccc1O)C(O)c1ccccc1 (centres undefined),-23.4%,?,126.5,20.6µM*,?
CC(=O)N1c2ccc(S(=O)(=O)NCC3CCC(C(=O)Nc4ccc(C)cn4)CC3)cc2CC1C (centres undefined),?,?,?,?,-18.4%
COc1ccc(OC)c(CNC(=O)c2ccc3nc(C(C)C)oc3c2)c1,/,?,/,23.1µM*,/
COc1ccccc1CNC(=O)c1cnn2c(C)c(Cc3ccc(F)cc3)c(C)nc12,/,5.8µM*,/,6.51µM*,/
COc1ccc(CCn2c(=N)c(C(=O)NCc3ccco3)cc3c(=O)n4ccccc4nc32)cc1,?,?,-53.6*,23.1µM*,12.6µM*
Nc1nc(N)c2c(ccc3nccc32)[nH]1,5.8µM*,1.84µM*,17.3,1.03µM*,4.61µM*
COc1c(C)cccc1C(=O)NC(=S)Nc1ccccc1N1CCCC1,-12.4%,?,-7.9,-15.1%,0.9%
COc1ccc(S(=O)(=O)c2c(Nc3ccc(F)cc3)sc(C(=O)c3ccc4c(c3)OCO4)c2N)cc1,/,-12.3%,/,-9.9%,/
O=C(COc1ccc(Oc2ccccc2)cc1)NC1CCS(=O)(=O)C1 (centres undefined),?,?,30.3,?,-12.5%
Cc1cnc(Nc2nc3ccccc3o2)nc1C(=O)Nc1cccc(C(F)(F)F)c1,-13.9%,23.1µM*,21.8,20.6µM*,-4.1%
CCOc1ccccc1OCCCC(=O)N1CCN(S(=O)(=O)c2ccc(C)cc2C)CC1,-5.7%,20.6µM*,0.0,-57.2%,-24.8%
COc1cc(C)c(NC(=O)COc2cccc3c2OC(C)(C)C3)cc1OC,-4.8%,16.4µM*,36.6,11.6µM*,-23.5%
COc1ccc(Cc2nc3ccc(C(=O)NC(C)c4cn(C)nc4C)cc3o2)cc1 (centres undefined),1.1%,?,19.8,-19.9%,3.3%
COCC(=O)N1CCC2(CC1)CN(c1ccc(-c3ccccc3)cc1)C2,/,8.2µM*,/,5.8µM*,/
C=CC1=C(C)C2=Cc3c(C=C)c(C)c4[n]3[Sn+2][n]3c(c(C)c(CCC(=O)O)c3=CC3=NC(=C4)C(C)=C3CCC(=O)O)=CC1=N2,/,-19.9%,/,-18.6%,/
Cc1occc1-c1nnc(SCC(=O)c2ccc(F)cc2)n1Cc1ccco1,-0.6%,?,-9.5,?,3.1%
Cc1cccc(C(=O)NC2CC3CCCC(C2)N3S(=O)(=O)c2ccccc2)c1 (centres undefined),-5.6%,13µM*,-55.8*,18.4µM*,-6.3%
CCN(CC)CCCNC(=O)c1cc2c(-c3cccc(OC)c3)nn(C)c2s1,?,?,?,14.6µM*,?
Cc1nn(CCC#N)c(N)c1C1(O)C(=O)Nc2c(Cl)cc(Cl)cc21 (centres undefined),-10.5%,16.4µM*,134.3,3.66µM*,0.0%
COc1ccc(NC(=O)CN2C(=O)CSc3ncccc32)cc1,10.2%,-14.9%,10.4,11.6%,2.0%
CNC(=S)N(Cc1cc2cc(C)ccc2n2nnnc12)CC(C)(C)CN(C)C,7.7%,-9.3%,5.9,1.9%,9.1%
Cc1cc(C)nc(NC(=O)CN2C(=O)c3ccccc3S2(=O)=O)n1,1.1%,4.5%,12.5,-9.6%,5.3%
N#CC1=CN(Cc2ccccc2)C=C(/C=N/Nc2ccccc2)C1,?,?,-79.6*,?,?
c1cnc(N2CCN(c3nc4ccccc4n4cnnc34)CC2)nc1,2.3%,-11.8%,-11.3,-22.4%,4.6%
SMILES,HT1080-NT tox,TDP1 cell CPT,IL1B secr inh,DT40 TDP1 no CPT,HT1080 IDH1KD tx
O=C(O)CSc1ncnc2sc3c(c12)CCCC3,16.5%,-2.1%,20.6,-24.1%,3.7%
Cn1cnnc1SCc1ccc(C(=O)NN)cc1,-0.4%,12.8%,-0.5,-2.8%,-1.3%
O=C(CN1CC[n+]2c(-c3cccs3)csc21)c1ccc(Br)cc1,-6.4%,1.84µM*,?,3.66µM*,-1.7%
CC(=O)Nc1cc(-c2ccc(C(=O)N3CCOCC3)cc2)cn2c(-c3cccc(C(C)=O)c3)cnc12,-23.0%,?,?,14.6µM*,-15.9%
COc1ccccc1NC(=O)C1CCC(CNS(=O)(=O)c2ccc3c(c2)CC(C)N3C(C)=O)CC1 (centres undefined),/,10.3µM*,/,10.3µM*,/
C=C(C)C1Cc2c(C)nn(-c3nc(C)cc(C)n3)c2C1 (centres undefined),-10.1%,2.31µM*,-10.7,4.61µM*,-27.5%
CC1(C)CC(=O)C2=C(C1)C(c1cn(-c3ccccc3)nc1-c1ccccc1)C(C#N)=C(N)O2 (centres undefined),?,?,-56.3*,?,?
Cc1ccc2nsnc2c1S(=O)(=O)N1CCOCC1,-0.4%[9.24 µM],-18.5%,44.2,-8.1%,-12.8%
CCC(Sc1nc2ncccc2o1)C(=O)Nc1cccc(C)c1 (centres undefined),/,-7.7%,/,-16.5%,/
COc1ncc2nc(C)c(=O)n(C3CC3)c2n1,/,2.8%,/,2.5%,/
Cc1nc(CN2CCN(C(=O)CC3(c4ccccc4Cl)CC(=O)N(C)C3=O)CC2)cs1 (centres undefined),/,10.4%,/,-10.3%,/
O=C(NCCC1=CCCCC1)c1cc(S(=O)(=O)N2CCOCC2)ccc1F,1.2%,13µM*,14.6,?,-5.7%
Cc1nnc(N/N=C/c2ccccc2O)n1N,-1.9%,-16.7%,0.0,3.9%,?

# Source: PubChem BioAssay
